Data published in PubChem BioAssay AID2094 (Broad Institute, 2009).
About 1,200 (0.4%) of roughly 300,000 compounds were called active. The entries come from a sample that favours actives as a whole. Values without a mark were called inactive. No stated cut-off is given here; in the data, active means activity change below about -75% (passing the limit was not always enough); inconclusive means no clear call, values can overlap the other calls.

Assay: Vibrio harveyi AI-2 quorum sensing modulators, primary screen, JMH597 strain, luminescence/OD600 ratio (AID 2094);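 further: luminescence divided by OD600 gain over 9 h not by final OD600 alone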
Details: Vibrio harveyi JMH597 AI-2 luminescence/OD600 ratio, 9 h; at 7.5 µM; active compounds read low; 0 = neutral-control median; strain lacks LuxN and CqsS sensors
`Cc1cccc(-c2noc(-c3ccc(F)cc3)n2)c1` gave an activity change of 2.4%. Molecule `Cc1cc(C)c2nc(-c3cccnc3)cc(C(=O)Nc3ccc(S(=O)(=O)Nc4onc(C)c4C)cc3)c2c1` has an activity change of 39.3%. `O=C1COc2ccc(S(=O)(=O)NCCc3ccc(Cl)cc3)cc2N1` gave an activity change of -21.2%. With `CCN(CC)CCn1c2c(c(SCC(=O)Nc3ccc(C(C)C)cc3)nc1=O)CCC2` the activity change was 5.82%. With `COc1ccc(Cc2nc3ccc(C(=O)N4CCC(N(C)C)C4)cc3o2)cc1` (centres undefined) the activity change was -2.62%. With `O=C(COc1ncnc2c(Cl)cc(Cl)cc12)N1CCN(S(=O)(=O)c2ccccc2)CC1` the activity change was 8.92%. `Oc1ccc(-c2cccc(-c3ccc(O)cc3)c2)cc1` gave an activity change of -10.9%. Work on `COc1ccc(CN(C)C(=O)c2cc(-c3ccc(C)cc3C)nc3ccccc23)c(OC)c1OC` yielded an activity change of 10.3%. Molecule `O=C(COc1cccc2c1CCNC2=O)NC1CCCCC1` has an activity change of 2.05%. `COc1cc(C(=O)OCC(=O)NC(C)CCc2ccccc2)cc(OC)c1OC` (centres undefined) gave an activity change of 17.1%. Work on `O=C1/C(=C/c2ccc3c(c2)OCO3)Oc2cc(OCC(=O)N3CC(O)C[C@H]3C(=O)O)ccc21` (some centres undefined) yielded an activity change of 29%. With `COc1cccc(NC(=O)NCCN2CCCCC2)c1` the activity change was 8.92%. With `CCCc1ccc(OCCNC(=O)c2ccco2)cc1` the activity change was -83.3% (active). `Cc1csc(=O)n1CC(=O)OCC(=O)N(CC(C)C)c1c(N)n(Cc2ccccc2)c(=O)[nH]c1=O` showed an activity change of 6.79%. `Cn1c(N)c(C(=O)COC(=O)C23CC4CC(CC(C4)C2)C3)c(=O)n(C)c1=O` showed an activity change of 12.7%. In the case of `COC(=O)C1CCN(C(=O)c2ccc3oc(Cc4ccc(Cl)cc4)nc3c2)CC1`, the activity change is reported as -86% (active). Molecule `Cc1ccsc1C(=O)OCC(=O)c1cc(C)n(CC2CCCO2)c1C` (centres undefined) has an activity change of 22.3%. `CCOc1ccc(S(=O)(=O)Nc2ccncc2)c(C)c1C` showed an activity change of 21.3%. In the case of `CCOC(=O)c1nn(-c2cccc(C)c2)cc1C(=O)c1ccccc1`, the activity change is reported as -88.4% (active). `CC(C)(C)c1ccc(Oc2ccc(N)cc2)cc1` gave an activity change of -23.7%. Molecule `Cc1cc(-c2ccccc2)nc(N2CCC(C(=O)NC34CC5CC(CC(C5)C3)C4)CC2)n1` has an activity change of 31.5%. In the case of `Cc1ccccc1NC(=O)CCOc1ccccc1`, the activity change is reported as -83.3% (active). Work on `CCN(CC(=O)NCc1cccs1)C(=O)c1cccc(S(=O)(=O)Nc2ccccc2OC)c1` yielded an activity change of 5.29%. For `NC(=O)c1ccc(NC(=O)COC(=O)c2ccc([N+](=O)[O-])cc2)cc1`, the activity change was 17.8%. With `Cc1ccc(NS(=O)(=O)c2ccc3c(c2)NC(=O)CO3)cc1` the activity change was -85.9% (active). For `Nc1c(-c2ccccc2)nnn1Cc1ccccc1`, the activity change was -76.6% (active). `Cc1ccc(C2CC2C(=O)NN)cc1` (centres undefined) gave an activity change of 19.8%. For `O=C(O)c1ccc(N/N=C/c2cn(-c3ccccc3)nc2-c2cccs2)cc1`, the activity change was -83.5% (active). `OC(CN=c1sc2ccccc2n1CC(O)COc1ccccc1)COc1ccccc1` (centres undefined) gave an activity change of 4.84%. With `COc1ccc(N2CCN(S(=O)(=O)c3cc(Br)cnc3N)CC2)cc1` the activity change was 15.8%. Work on `COC(=O)CSc1snnc1-c1ccc(Cl)c(Cl)c1` yielded an activity change of 9.65%. `O=C(CCC(=O)c1cccs1)NC1CCCCCC1` showed an activity change of -7.35%. In the case of `O=C(/C=C/c1ccc2c(c1)OCO2)NCc1cn2cc(Cl)ccc2n1`, the activity change is reported as 2.46%. Work on `Oc1c(Br)cc(/C=N/NC(=S)NCC2CCCO2)cc1Br` (centres undefined) yielded an activity change of 46.7%. For `O=C(NCc1cccs1)C1CCN(S(=O)(=O)c2ccc(Cl)cc2)CC1`, the activity change was 14.4%. `CCOC(=O)c1cn(Cc2cccc(C)c2)nn1` gave an activity change of 13.8%. In the case of `CC(=O)c1ccc2c(c1)OCCOCCOc1ccc(C(C)=O)cc1OCCOCCO2`, the activity change is reported as 17.9%. Molecule `CN(C)S(=O)(=O)c1ccc(NC(=O)N2CCOCC2)cc1` has an activity change of 11.7%. With `CN(C)S(=O)(=O)c1ccc(Oc2ccc(S(=O)(=O)N(C)C)cc2)cc1` the activity change was -86.2% (active). For `O=C(CC1SCCNC1=O)Nc1ccc(Cl)c(Cl)c1` (centres undefined), the activity change was -87.7% (active). With `O=C(COC(=O)C1CCCCC1)Nc1ccc([N+](=O)[O-])cc1` the activity change was -83.6% (active). With `O=C(Nc1ccc(F)c(Cl)c1)C1CCN(S(=O)(=O)c2cccnc2)CC1` the activity change was -93.8% (active). `CCN(C(=O)COc1cccnc1[N+](=O)[O-])C1CCS(=O)(=O)C1` (centres undefined) showed an activity change of 32.7%. `CCc1nnc(NS(=O)(=O)c2ccc(NC(=O)c3cccc(OC(F)(F)C(F)F)c3)cc2)s1` gave an activity change of 24.2%. For `COc1cccc(NC(=O)NCc2ccc(F)cc2)c1`, the activity change was -88.7% (active). In the case of `O=C(O)c1c(NC(=O)N2CCCC2)sc2c1CCCC2`, the activity change is reported as 6.56%. `CCCCCc1ccc(-c2ccc(OCC)cc2)nc1` gave an activity change of -0.256%. Molecule `O=S(=O)(Nc1ccccn1)c1cccc(S(=O)(=O)c2ccc(Cl)cc2)c1` has an activity change of 3.88%. `CN(C)S(=O)(=O)c1ccc(N/C=C(\[N+](=O)[O-])S(=O)(=O)c2ccccc2)cc1` showed an activity change of 28.7%. Molecule `Cc1ccc(NS(=O)(=O)c2cc3c(cc2C)NC(=O)CO3)cc1` has an activity change of 20.3%. For `S=C(NCc1ccc(Cl)cc1)NC1CCCCC1`, the activity change was -86.1% (active). With `O=C(/C=C/Sc1ncn[nH]1)c1ccc(Cl)cc1` the activity change was -91.7% (active). `O=C(Cc1cccs1)Nc1ccc([N+](=O)[O-])cc1` showed an activity change of 10.5%. With `Cc1cc(S(=O)(=O)N2CCOCC2)ccc1OCC(=O)N1CCOCC1` the activity change was 18.8%. For `S=C(NCc1ccc(Cl)cc1)NC12CC3CC(CC(C3)C1)C2`, the activity change was -20.7%. For `Cc1ccccc1C(=O)NC(=S)Nc1ccc(N2CCN(C(=O)c3ccccc3)CC2)cc1`, the activity change was 13.3%. For `COc1ccc(C(=O)NCc2nnc(SCC(=O)NC3=NCCS3)n2C)cc1`, the activity change was -5.32%. For `O=C(/C=C/c1ccc(F)cc1)NC(=S)NNC(=O)c1cccnc1`, the activity change was -112% (active). Work on `COc1ccc2ccccc2c1/C=N/NC(=O)c1cc(C)[nH]n1` yielded an activity change of 11.2%. For `CCc1ccc(C(=O)CSc2nnc(C)c(=O)[nH]2)cc1`, the activity change was 17.8%. Molecule `COc1cccc(CNC(=O)CCCC(=O)Nc2cccc([N+](=O)[O-])c2)c1` has an activity change of 33.3%. In the case of `C=CCO/N=C/C1=C(O)C(C(=O)OC)C(C)(C)CC1=O` (centres undefined), the activity change is reported as 9.19%. With `CCN(C(=O)COC(=O)C1CCN(S(=O)(=O)c2ccc(C)c(C)c2)CC1)C1CCS(=O)(=O)C1` (centres undefined) the activity change was -3.07%. With `COc1ccc(C(=O)NC(=S)NNC(=O)c2c(-c3ccccc3)noc2C)cc1` the activity change was 26.1%. Work on `CC(C)C(C)NC(=O)COc1ncnc2ccccc12` (centres undefined) yielded an activity change of 19.9%. With `COc1cccc(C(=O)NC(=O)Nc2nc(C)cc(C(F)(F)F)n2)c1` the activity change was 11%. Work on `O=C(CC1NCCNC1=O)Nc1cc(Cl)cc(Cl)c1` (centres undefined) yielded an activity change of 4.37%. With `COc1ccc(-c2nn(-c3ccccc3)cc2/C=C\C(=O)Nc2ccc(C(=O)O)cc2)cc1` the activity change was 21.3%. Work on `Cc1cccc(C)c1N1CCN(S(=O)(=O)N2CCOCC2)CC1` yielded an activity change of 0.226%. With `Nc1c(C(=O)Nc2ccc3c(c2)OCCO3)nnn1Cc1ccccc1` the activity change was 9.93%. Molecule `CCCc1ccc(OCC(=O)NNC(=S)NC(=O)c2ccco2)cc1` has an activity change of -5.63%. In the case of `COCC1CCN(C(=O)c2ccc3oc(Cc4ccccc4)nc3c2)C1` (centres undefined), the activity change is reported as 0.814%. In the case of `O=C(CC1SCCNC1=O)Nc1ccc(Cl)cc1` (centres undefined), the activity change is reported as -15%. `COc1ccccc1C(=O)N1C(CC(=O)Nc2ccccc2C)C(=O)NC2CCCCC21` (centres undefined) showed an activity change of 6.5%. `Cc1ccc(N2CCN(S(=O)(=O)N(C)C)CC2)cc1Cl` gave an activity change of 10.7%. Work on `O=C(c1cc(COc2cccc(C(F)(F)F)c2)on1)N1CCSCC1` yielded an activity change of -30.7%. Molecule `COc1ccc(/C(N)=N/OC(=O)CCCc2ccccc2)cc1` has an activity change of 749%. In the case of `CC1CCN(C(=O)Cn2nnnc2CN2CCOCC2)CC1`, the activity change is reported as 8%. With `Cc1ccc(-c2nc3c(cnn3-c3ccccc3)c(=O)o2)cc1` the activity change was 9.58%. For `CCCNC(=S)N1CCC(NC(=O)C23CC4CC(CC(C4)C2)C3)CC1`, the activity change was 28.5%. `Cc1cccc(C(=O)OCC(=O)Nc2ccc(F)cc2)c1` gave an activity change of -25.5%. With `Cc1ccccc1C(=O)N1CCN(c2ccc(NC(=O)c3cccs3)cc2)CC1` the activity change was 11.9%. For `O=c1c2sccc2nc(SCc2cc(=O)n3ccccc3n2)n1-c1ccc(Br)cc1`, the activity change was 19.6%. For `CN(Cc1cnccn1)C(=O)c1cc(COc2cccc(C(F)(F)F)c2)on1`, the activity change was -92.5% (active). With `CCNC(=O)N1CCCC(C(=O)c2ccc(-c3ccccc3)cc2)C1` (centres undefined) the activity change was -9.07%. Molecule `CO/N=C/CC(=O)c1ccc(OC)cc1` has an activity change of 8.95%. In the case of `CCCCCCC(O)(CCN1CCCCC1)c1ccccc1` (centres undefined), the activity change is reported as 20%. With `COc1ccc(CCC(=O)c2ccc(OC)cc2)cc1` the activity change was -82.8% (active). `CCOc1ccc(/C=N\NC(=O)c2c(C)nc3cc(C)ccn23)cc1` showed an activity change of 2.9%. Work on `CCc1ccc(-c2cc(C)no2)cc1S(=O)(=O)NCCc1ccc(S(N)(=O)=O)cc1` yielded an activity change of 9.18%. Work on `CSc1nsc(NC(=O)Nc2ccccc2)n1` yielded an activity change of 37.1%. In the case of `COc1ccc(S(=O)(=O)NC(C)C(=O)Nc2cccc([N+](=O)[O-])c2)cc1` (centres undefined), the activity change is reported as 16.9%. `CC12CCC(=O)N1C(C(=O)NCCN1C(=O)S/C(=C\c3ccccc3F)C1=O)CS2` (centres undefined) showed an activity change of 17%. `COc1ccc(NC(=O)[C@H](NC(=O)[C@@H]2Cc3ccccc3CN2)c2ccccc2)cc1` gave an activity change of 13.8%. For `O=C(/C=C/c1ccc([N+](=O)[O-])o1)NNC(=O)c1ccc(F)cc1`, the activity change was -90.7% (active). In the case of `Cc1cc(C(=O)N/N=C/c2cc([N+](=O)[O-])cc(C)c2O)n[nH]1`, the activity change is reported as -86.5% (active). Work on `CCN1C(=NCCc2cccnc2)N[C@@H](c2ccccc2)C(C(=O)OC)=C1C` yielded an activity change of 8.09%. In the case of `COc1ccc(CN2CCn3ncc(C(=O)Nc4ccc(Cl)cc4Cl)c3C2=O)cc1`, the activity change is reported as 23.8%. Work on `COc1ccc(/C=C(\C#N)C(=O)OCC(=O)N(C)C2CCS(=O)(=O)C2)cc1` (centres undefined) yielded an activity change of 22.6%.
